Data on five molecules can be found in PubChem BioAssay (EPA / NIEHS).

Records with an inconclusive call do not appear. Calls of active or inactive are those of the source. How the source made its calls, unless noted: active means hit-call score of the fitted dose curve at least 0.9, where 1 is the maximum; inactive means score below 0.9.

Read-out in assay [1]: Pyruvate Dehydrogenase Kinase 4 (PDK4), PDK4 (gene 5166)
Nature of the assay: LTEA_HepaRG_PDK4: Life Technologies and Expression Analysis (LTEA) Assay for Pyruvate Dehydrogenase Kinase 4 (PDK4) using HepaRG (AID 2283525). The following applies: mRNA level, 48 h; actives raise or lower the signal. A digest of the protocol:
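Readout is qRT-PCR of PDK4 transcript, normalized to three housekeeping genes, with bidirectional fitting against 0.5% DMSO vehicle. Differentiated HepaRG cells were treated 48 h in serum-free induction medium, duplicate wells, eight-point half-log series topping at 100 uM.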

Read-out in assay [2]: NAD(P)H dehydrogenase [quinone] 1 (NQO1), NQO1 (gene 1728)
Nature of the assay: LTEA_HepaRG_NQO1: Life Technologies and Expression Analysis (LTEA) Assay for NAD(P)H dehydrogenase [quinone] 1 (NQO1) using HepaRG (AID 2283526). The settings on record: mRNA level, 48 h; actives raise or lower the signal. A digest of the protocol: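 Transcript induction or suppression is quantified by qRT-PCR in human HepaRG liver cells dosed for 48 hours. Eight half-log concentrations topping at 100 uM are used, with 0.5% DMSO as vehicle and baseline.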

Read-out in assay [3]: succinate dehydrogenase complex iron sulfur subunit B (SDHB), SDHB (gene 6390)
Nature of the assay: LTEA_HepaRG_SDHB: Life Technologies and Expression Analysis (LTEA) Assay for succinate dehydrogenase complex iron sulfur subunit B (SDHB) using HepaRG (AID 2283528). The settings on record: mRNA level, 48 h; actives raise or lower the signal. A digest of the protocol: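 Readout is SDHB transcript level by qRT-PCR, normalised to three housekeeping genes and fitted bidirectionally against 0.5% DMSO vehicle. Human HepaRG cells were treated for 48 h at up to 100 uM.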

Read-out in assay [4]: Signal transducer and activator of transcription 3 (Homo sapiens) (UniProt P40763)
Description: LTEA_HepaRG_STAT3: Life Technologies and Expression Analysis (LTEA) Assay for Signal transducer and activator of transcription (STAT3) using HepaRG (AID 2283529). The following applies: mRNA level, 48 h; actives raise or lower the signal. A digest of the protocol: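 STAT3 transcript quantified by qRT-PCR against three housekeeping genes (ACTB, GAPDH, POLR2A), fitted both directions relative to DMSO. HepaRG cultures exposed 48 h to eight half-log concentrations, top 100 uM, 0.5% DMSO, serum-free induction medium.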

Read-out in assay [5]: solute carrier (SLCO1B1), SLCO1B1 (gene 10599)
Nature of the assay: LTEA_HepaRG_SLCO1B1: Life Technologies and Expression Analysis (LTEA) Assay for solute carrier (SLCO1B1) using HepaRG (AID 2283530). The following applies: mRNA level, 48 h; actives raise or lower the signal. A digest of the protocol:
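Human HepaRG cultures treated for 48 h with an eight-concentration half-log series topping at 100 uM; SLCO1B1 measured by qRT-PCR and fitted bidirectionally relative to DMSO.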

Read-out in assay [6]: sulfotransferase 2A1 (SULT2A1), SULT2A1 (gene 6822)
Description: LTEA_HepaRG_SULT2A1: Life Technologies and Expression Analysis (LTEA) Assay for sulfotransferase 2A1 (SULT2A1) using HepaRG (AID 2283531). The following applies: mRNA level, 48 h; actives raise or lower the signal. A digest of the protocol:
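Gene-expression endpoint in a human liver cell line: SULT2A1 mRNA change after 48 h chemical treatment, curves fitted in both directions relative to 0.5% DMSO vehicle. Concentrations spanned eight half-log steps from 100 uM.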

Read-out in assay [7]: Transforming Growth Factor (TGFA), TGFA (gene 7039)
Nature of the assay: LTEA_HepaRG_TGFA: Life Technologies and Expression Analysis (LTEA) Assay for Transforming Growth Factor (TGFA) using HepaRG (AID 2283532). The following applies: mRNA level, 48 h; actives raise or lower the signal. A digest of the protocol:
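TGFA transcript quantified by qRT-PCR (Fluidigm arrays) against three housekeeping genes, after 48 hours chemical treatment of HepaRG cells. Top concentration 100 uM with half-log dilutions, 8 points, duplicates, 0.5% DMSO.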

Read-out in assay [8]: Transforming Growth Factor (TGFB1), TGFB1 (gene 7040)
Nature of the assay: LTEA_HepaRG_TGFB1: Life Technologies and Expression Analysis (LTEA) Assay for Transforming Growth Factor (TGFB1) Transporter using HepaRG (AID 2283533). The following applies: mRNA level, 48 h; actives raise or lower the signal. An outline of the steps: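 Eight-point concentration-response (max 100 uM, half-log) in HepaRG under serum-free induction conditions, 48 h. TGFB1 mRNA by qRT-PCR, housekeeping-normalized.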

Read-out in the next assay: TIMP1, TIMP1 (gene 7076)
Nature of the assay: LTEA_HepaRG_TIMP1: Life Technologies and Expression Analysis (LTEA) Assay for TIMP1 using HepaRG (AID 2283534). The settings on record: mRNA level, 48 h; actives raise or lower the signal. A digest of the protocol: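 TIMP1 induction or repression in HepaRG cells after 48 h chemical exposure (eight concentrations, highest 100 uM), assessed by normalized qRT-PCR with bidirectional fitting to DMSO controls.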

Read-out in assay [9]: Tumor necrosis factor receptor 1 (TNFRSF1A), TNFRSF1A (gene 7132)
Description: LTEA_HepaRG_TNFRSF1A: Life Technologies and Expression Analysis (LTEA) Assay for Tumor necrosis factor receptor 1 (TNFRSF1A) using HepaRG (AID 2283535). The settings on record: mRNA level, 48 h; actives raise or lower the signal. An outline of the steps: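 Assay uses 48 h chemical treatment of differentiated HepaRG monolayers, tested in duplicate at eight concentrations from 100 uM downward in 0.5% DMSO. mRNA is normalized to ACTB, GAPDH and POLR2A, with induction or suppression fitted relative to vehicle.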

Read-out in assay [10]: Thyroid Hormone Responsive (THRSP), THRSP (gene 7069)
Nature of the assay: LTEA_HepaRG_THRSP: Life Technologies and Expression Analysis (LTEA) Assay for Thyroid Hormone Responsive (THRSP) using HepaRG (AID 2283536). The settings on record: mRNA level, 48 h; actives raise or lower the signal. An outline of the steps: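 THRSP transcript quantified by Fluidigm qRT-PCR against three housekeeping genes after 48 h chemical exposure of HepaRG cells in serum-free induction medium; eight-point half-log series, top 100 uM, 0.5% DMSO vehicle, duplicate wells.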

Read-out in assay [11]: Cellular tumor antigen p53 (Homo sapiens) (UniProt P04637)
Nature of the assay: LTEA_HepaRG_TP53: Life Technologies and Expression Analysis (LTEA) Assay for Tumor Protein P53 (TP53) using HepaRG (AID 2283537). The settings on record: mRNA level, 48 h; actives raise or lower the signal. A digest of the protocol:
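Read-out is TP53 transcript level by microfluidic qRT-PCR, normalised to three housekeeping genes and fitted bidirectionally against DMSO. Human HepaRG cells received compounds for 48 h, highest concentration 100 uM.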

Read-out in assay [12]: UDP glucuronosyltransferase (UGT1A1), UGT1A1 (gene 54658)
Nature of the assay: LTEA_HepaRG_UGT1A1: Life Technologies and Expression Analysis (LTEA) Assay for UDP glucuronosyltransferase (UGT1A1) using HepaRG (AID 2283538). The following applies: mRNA level, 48 h; actives raise or lower the signal. A digest of the protocol:
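Cells are plated, cultured 48 h, switched to serum-free induction medium, then dosed 48 h at eight concentrations (max 100 uM, 0.5% DMSO). RNA is isolated and UGT1A1 expression measured by qRT-PCR; changes versus DMSO are fitted in both directions.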

Read-out in assay [13]: UDP glucuronosyltransferase (UGT1A6), UGT1A6 (gene 54578)
Nature of the assay: LTEA_HepaRG_UGT1A6: Life Technologies and Expression Analysis (LTEA) Assay for UDP glucuronosyltransferase (UGT1A6) using HepaRG (AID 2283539). The settings on record: mRNA level, 48 h; actives raise or lower the signal. A digest of the protocol: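 Measures mRNA change in HepaRG hepatic cells exposed 48 h to chemicals (eight-point, maximum 100 uM, 0.5% DMSO vehicle) in serum-free induction medium. Expression normalized to endogenous controls; DMSO served as negative control and baseline.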

Read-out in assay [14]: X-box binding protein 1 (XBP1), XBP1 (gene 7494)
Description: LTEA_HepaRG_XBP1: Life Technologies and Expression Analysis (LTEA) Assay for X-box binding protein 1 (XBP1) using HepaRG (AID 2283540). The following applies: mRNA level, 48 h; actives raise or lower the signal. A digest of the protocol: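 Eight concentrations (half-log, highest 100 uM, 0.5% DMSO) tested in duplicate on HepaRG cells over 48 h in serum-free induction medium; qRT-PCR of XBP1 normalised to ACTB, GAPDH, POLR2A.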

Assay [15] is described as follows: LTEA_HepaRG_LDH_cytotoxicity: Cytotoxicity Assessment in the Life Technologies and Expression Analysis (LTEA) Assay (AID 2283563; active means hit-call score of the fitted dose curve at least 0.9, where 1 is the maximum). An outline of the steps:
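Spent-medium LDH after 48 h chemical exposure of HepaRG cells in serum-free induction medium; eight concentrations, half-log dilutions from 100 uM, duplicate wells, fitted upward relative to 0.5% DMSO.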

The nature of assay [16]: ATG_XTT_Cytotoxicity: Cytotoxicity Assessment in the Attagene TRANS-FACTORIAL HepG2 Assay (AID 2283584; active means hit-call score of the fitted dose curve at least 0.9, where 1 is the maximum). A digest of the protocol: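 24 h chemical exposure of reporter-transfected HepG2; XTT signal loss vs DMSO indicates cytotoxicity.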
A short description of assay [17]: TOX21_p53_BLA_p2_viability: Viability Assessment in the Tox21 HCT-116 p53 Agonism Beta-lactamase Assay, Phase 2 (AID 2283591; active means hit-call score of the fitted dose curve at least 0.9, where 1 is the maximum;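 further: compound exposure lasted 16 h at 37 °C; actives lower the ATP signal meaning cytotoxicity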). An outline of the steps:
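Cytotoxicity readout: CellTiter-Glo ATP luminescence, 30 min at room temperature, after the beta-lactamase read. Cells were HCT116 exposed 16 h at 37C to compounds pin-transferred at 217-fold dilution from DMSO stocks.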

Read-out in assay [18]: Nuclear factor erythroid 2-related factor 2 (Homo sapiens) (UniProt Q16236)
Description: LTEA_HepaRG_NFE2L2: Life Technologies and Expression Analysis (LTEA) Assay for Nuclear factor erythroid 2-related factor 2 (NFE2L2) Transcription Factor using HepaRG (AID 2283527). The following applies: mRNA level, 48 h; actives raise or lower the signal. A digest of the protocol:
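NFE2L2 transcript level was read by qRT-PCR (housekeeping ACTB/GAPDH/POLR2A normalisation) after 48 h chemical treatment of HepaRG in serum-free induction medium. Duplicate 8-point half-log curves, top 100 uM, 0.5% DMSO vehicle; up- or down-regulation fitted against vehicle.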

Assay [19] addresses Cellular tumor antigen p53 (Homo sapiens) (UniProt P04637). Description: TOX21_p53_BLA_p2_ratio: Tox21 HCT-116 p53 Agonism Beta-lactamase Assay, Ratio, Phase 2 (AID 2283592; active means hit-call score of the fitted dose curve at least 0.9, where 1 is the maximum). An outline of the steps:
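DMSO-normalized, positive-direction endpoint derived from the 460 nm/530 nm FRET ratio in HCT116 p53 beta-lactamase reporter cells exposed 16 h at 37C and loaded with CCF4-AM for 2 h.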

Signal transducer and activator of transcription 3 (Homo sapiens), sequence (P40763 whole entry, looked up): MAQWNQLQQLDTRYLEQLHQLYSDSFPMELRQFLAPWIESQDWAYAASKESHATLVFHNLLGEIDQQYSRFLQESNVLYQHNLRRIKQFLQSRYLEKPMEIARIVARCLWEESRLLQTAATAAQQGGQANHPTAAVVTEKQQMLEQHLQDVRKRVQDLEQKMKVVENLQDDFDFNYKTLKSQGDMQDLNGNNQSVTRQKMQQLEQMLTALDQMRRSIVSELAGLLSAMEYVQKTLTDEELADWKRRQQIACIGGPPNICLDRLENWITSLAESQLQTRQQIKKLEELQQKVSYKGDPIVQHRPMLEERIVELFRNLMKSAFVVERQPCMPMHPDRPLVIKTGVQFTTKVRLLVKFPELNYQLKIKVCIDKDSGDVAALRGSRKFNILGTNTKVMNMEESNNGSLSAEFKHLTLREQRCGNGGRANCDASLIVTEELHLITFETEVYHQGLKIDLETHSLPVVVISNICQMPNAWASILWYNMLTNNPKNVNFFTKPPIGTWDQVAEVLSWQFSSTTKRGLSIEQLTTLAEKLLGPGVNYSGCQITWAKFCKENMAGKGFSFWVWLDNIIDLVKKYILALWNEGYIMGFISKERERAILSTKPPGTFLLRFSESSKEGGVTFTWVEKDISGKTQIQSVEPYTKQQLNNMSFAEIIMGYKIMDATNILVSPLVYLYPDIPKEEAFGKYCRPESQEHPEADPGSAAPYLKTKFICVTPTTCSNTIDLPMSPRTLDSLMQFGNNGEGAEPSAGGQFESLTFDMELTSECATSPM
Cellular tumor antigen p53 (Homo sapiens), sequence (P04637 whole entry, looked up): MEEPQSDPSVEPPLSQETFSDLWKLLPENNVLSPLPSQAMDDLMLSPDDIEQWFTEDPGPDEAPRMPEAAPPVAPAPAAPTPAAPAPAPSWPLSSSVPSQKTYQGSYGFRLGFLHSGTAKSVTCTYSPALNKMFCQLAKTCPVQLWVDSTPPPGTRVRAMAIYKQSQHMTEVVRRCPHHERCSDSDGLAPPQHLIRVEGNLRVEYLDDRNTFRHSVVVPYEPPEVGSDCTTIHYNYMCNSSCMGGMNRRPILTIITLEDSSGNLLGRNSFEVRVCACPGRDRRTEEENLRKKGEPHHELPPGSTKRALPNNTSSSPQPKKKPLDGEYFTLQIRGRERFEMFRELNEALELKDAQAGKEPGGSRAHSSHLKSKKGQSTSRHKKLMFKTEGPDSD
Nuclear factor erythroid 2-related factor 2 (Homo sapiens), sequence (Q16236 whole entry, looked up): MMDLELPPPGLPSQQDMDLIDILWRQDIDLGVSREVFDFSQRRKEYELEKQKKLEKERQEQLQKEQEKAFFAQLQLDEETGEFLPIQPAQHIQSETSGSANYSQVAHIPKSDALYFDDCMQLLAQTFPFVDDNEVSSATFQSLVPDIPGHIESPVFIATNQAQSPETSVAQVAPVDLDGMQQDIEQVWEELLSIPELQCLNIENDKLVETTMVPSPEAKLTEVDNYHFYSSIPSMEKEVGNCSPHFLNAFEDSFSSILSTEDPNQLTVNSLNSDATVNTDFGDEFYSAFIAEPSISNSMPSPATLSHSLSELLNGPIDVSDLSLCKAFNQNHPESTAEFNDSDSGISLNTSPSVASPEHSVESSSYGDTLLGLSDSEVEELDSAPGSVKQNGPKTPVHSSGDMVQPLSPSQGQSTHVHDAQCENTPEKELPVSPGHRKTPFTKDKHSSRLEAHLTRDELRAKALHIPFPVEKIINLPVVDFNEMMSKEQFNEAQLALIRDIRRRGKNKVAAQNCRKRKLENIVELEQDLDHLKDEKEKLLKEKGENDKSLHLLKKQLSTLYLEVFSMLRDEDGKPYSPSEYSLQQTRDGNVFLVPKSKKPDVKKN

In the case of `COCC(C)OCC(C)O` (stereo not drawn), the outcome in assay [1], in assay [2], in assay [3], in assay [4], in assay [5] and in assay [6] was inactive. The outcome in [7] was “inactive”; in assay [8], “inactive”; with TIMP1, TIMP1 (gene 7076), “inactive”; in [9] it was “inactive”; in assay [10], “inactive”; in assay [11], “inactive”. Also, the outcome in [12], in assay [13], in [15] and in assay [16] was inactive. For the same molecule, in assay [14], the AC50 was 50 µM (active).

In the case of `CCCCC(CC)COC(=O)CCCCC(=O)OCC(CC)CCCC` (stereo not drawn), the outcome in assay [1], in assay [2], in assay [3], in assay [4], in assay [5] and in [6] was inactive. In addition, the outcome in [7] is “inactive”; in [8] it was “inactive”; with TIMP1, TIMP1 (gene 7076), “inactive”; in assay [9], “inactive”; in assay [10], “inactive”; in assay [11] it was “inactive”. Besides, the molecule was called inactive in assay [12], in assay [13], in [14], in assay [15], in assay [16] and in [17].

As to `Oc1cccc(O)c1`, the molecule was called inactive in [1], in assay [2], in assay [18], in assay [3], in assay [4] and in assay [5]. The outcome in assay [6] is “inactive”; in assay [7], “inactive”; in assay [8], “inactive”; with TIMP1, TIMP1 (gene 7076) it was “inactive”; in assay [9], “inactive”; in assay [10], “inactive”. The result in [11], in assay [12], in assay [13], in assay [14], in assay [15] and in [16] was inactive. The result in [17] and in assay [19] was inactive.

Regarding `O=C(OCCOCCOC(=O)c1ccccc1)c1ccccc1`, the molecule was classed as inactive in assay [1], in assay [2], in assay [18], in assay [3], in [4] and in assay [5]. Moreover, the outcome in assay [6] is “inactive”; in assay [7] it was “inactive”; in [8] it was “inactive”; in the assay with TIMP1, TIMP1 (gene 7076), “inactive”; in [9], “inactive”; in [10], “inactive”. The outcome in assay [11], in assay [12], in assay [13], in assay [14], in assay [15] and in assay [16] was inactive. The outcome in assay [19] was inactive.

In the case of `CCCCCCC(=O)O`, the result in [1], in assay [2], in [18], in assay [3], in assay [4] and in [5] was inactive. Also, the outcome in assay [6] is “inactive”; in assay [7], “inactive”; in assay [8], “inactive”; in the assay with TIMP1, TIMP1 (gene 7076), “inactive”; in [9] it was “inactive”; in [10], “inactive”. Moreover, the molecule was classed as inactive in assay [11], in assay [12], in assay [13], in assay [14], in assay [15] and in assay [16]. For the same molecule, the result in [19] was inactive.

As a reminder, the AC50 is the concentration giving half of the maximal activity seen.
